The text below walks through data of PubChem BioAssay (NCATS).

Test [1] relates to Zika virus NS2B-NS3 protease. The test is described as follows: Primary screen GU AMC qHTS for Zika virus inhibitors (AID 1347154). Note: nearly all actives have a fitted effect of over 70% in size. The procedure, abridged:
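Unlinked Zika NS2B hydrophilic domain/NS3 protease domain noncovalent complex (25 nM final) in 10 mM Tris-HCl pH 8.0, 0.01% Tween 20, with AMC peptide substrate. Fluorescence (ex 340, em 450 nm) change over 15 min, room temperature; percent inhibition fitted to 4-parameter Hill equation.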
In general terms: qHTS replaces the single test concentration by a dilution series.

Test [2] is described as follows: OV-KATE Cancer Cell Toxicity qHTS against the NCATS CANVASS Library (AID 1347345). The procedure, abridged:
(§1)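 Quantitative HTS format: an 11-concentration series was applied to 1000 cells/well following a 4-hour attachment. Cultures ran 72 hours before ATP luminescence detection by CellTiter-Glo.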

A short description of test [3]: HPAF-II Cancer Cell Toxicity qHTS against the NCATS CANVASS Library (AID 1347346). Note: series mostly up to about 38 µM; nearly all actives have a fitted effect of over 55% in size. An excerpt:
Natural products and their derivatives continue to be wellsprings of nascent therapeutic potential. However, many laboratories have limited resources for biological evaluation, leaving their previously isolated or synthesized compounds largely or completely untested. To address this issue, the Canvass library of natural products was assembled (https://tripod.nih.gov/canvass), in collaboration with academic and industry researchers, for quantitative high-throughput screening (qHTS) across a diverse set of cell-based and biochemical assays. The pure (>85% purity by liquid chromatography/mass spectrometry [LC/MS]) Canvass library of 346 natural products were submitted by 45 academic laboratories and companies around the world. […] The library was formatted into 1536-well plates and evaluated in 50 qHTS (in an 11-pnt concentration series) bioassays with broad scope of disease-relevant mechanisms. The resulting data set from 50 different assays was then systematically analyzed to identify overall trends and specific natural products with interesting biological activities. […]
Cancer Cell Toxicity protocol for cell lines COV-362, OV-KATE, OV-SAHO, UWB1.289, UWB1.289-WTBRCA1, HEK-293, HPAF-II, Panc-1005, SW1088, or U-118MG. […] 7.#Luminescence signal was acquired via the ViewLux plate reader (PerkinElmer) using a clear filter, 2 second exposure and 2x binning settings.

Test [4] is described as follows: UWB1.289 Cancer Cell Toxicity qHTS against the NCATS CANVASS Library (AID 1347347). Note: series mostly up to about 38 µM; nearly all actives have a fitted effect of over 60% in size. The procedure, abridged:
as §1

Test [5] in a line: OV-SAHO Cancer Cell Toxicity qHTS against the NCATS CANVASS Library (AID 1347348). Note: series mostly up to about 38 µM; nearly all actives have a fitted effect of over 55% in size. The procedure, abridged: as §1

The structures appear in SMILES notation. Inconclusive results are not listed. Entries that show only a call come without a potency. Unmarked numbers belong to inactive results. Active and inactive are the calls of the source. Calls come from the whole dose curve; as a rule, active = well fitted curve in the direction sought with a large enough effect; inconclusive = small, poorly fitted or top-dose-only effect, or another doubt; inactive = no such curve, though single readings can be large; an effect the other way counts as inactive or inconclusive.

In the case of `NCc1ccc(S(N)(=O)=O)cc1`, the Potency entry in test [1] was “inactive”.

Consider `OCc1ccc(Cl)cc1Cl`, for which the Potency result in test [1] was “inactive”.

Consider `O=C(O)COC(=O)Cc1ccccc1Nc1c(Cl)cccc1Cl`, for which the Potency entry in test [1] is “inactive”.

As for `O=C1C(c2[nH]c3ccccc3c2O)=Nc2ccccc21`, the Potency result in test [1] was “inactive”.

Turning to `Cc1c(Cn2ccnc2)c2ccccc2n1CCC(=O)O`, the Potency result in test [1] is “inactive”.

With `CC(=O)Nc1ccccc1`, in test [1], the Potency entry was “inactive”.

`C[C@@H]1CCC[C@H](C)N1`: the Potency entry in test [1] was “inactive”.

Consider `O=C(c1ccccc1)C(O)c1ccccc1` (configuration not stated), for which the Potency entry in test [1] was “inactive”.

On to `CNc1c2c(nn1C)CCCC2`, for which the Potency entry in test [1] was “inactive”.

`CCCNC(C)(C)COC(=O)c1ccccc1`: the Potency result in test [1] is “inactive”.

Take `CC(N)CCCC(C)(C)O` (configuration not stated): the Potency entry in test [1] is “inactive”.

Take `CCOc1cc(NC(C)=O)ccc1C(=O)OC`: in test [1], the Potency result was “inactive”.

`O=S1(=O)OC(c2ccc(O)cc2)(c2ccc(O)cc2)c2ccccc21`: in test [1], the Potency result was “inactive”.

Consider `OC[C@@H](O)[C@@H](O)[C@H](O)[C@H](O)CO`, for which, in test [1], the Potency entry is “inactive”.

As for `CCCCCC(N)=O`, in test [1], the Potency entry was “inactive”.

Regarding `Cc1c(C)c2c(c(C)c1OC(=O)c1cccnc1)CC[C@@](C)(CCC[C@H](C)CCC[C@H](C)CCCC(C)C)O2`, the Potency entry in test [1] was “inactive”.

As for `CN(C/C=C/C#CC(C)(C)C)Cc1cccc2ccccc12`, the Potency result in test [1] is “inactive”.

For `O[C@@H]1CO[C@H]2[C@@H]1OC[C@@H]2O`, in test [1], the Potency result was “inactive”.

For `CCCCCCCCCCOc1cc2c(=O)c(C(=O)OCC)c[nH]c2cc1OCC`, the activity change, negative = inhibition in test [1] was -1.56% [at 4.99 µM].

On to `CC(=O)OCC(COC(C)=O)OC(C)=O`, for which the Potency entry in test [1] is “inactive”.

On to `C=CCN1C[C@H](C(=O)N(CCCN(C)C)C(=O)NCC)C[C@@H]2c3cccc4[nH]cc(c34)C[C@H]21`, for which the Potency result in test [1] was “inactive”.

As to `COc1cc(O)cc(O)c1`, in test [1], the Potency result was “inactive”.

Take `Cc1ccc(S(=O)(=O)NC(=O)NC2CCCCCCC2)cc1`: the Potency entry in test [1] is “inactive”.

For `C[C@@H]1O[C@@H](OC[C@H]2O[C@@H](Oc3c(-c4ccc(O)c(O)c4)oc4cc(O)cc(O)c4c3=O)[C@H](O)[C@@H](O)[C@@H]2O)[C@H](O)[C@H](O)[C@H]1O`, the compound was classed as inactive in test [2], in test [3], in test [4] and in test [5].
